JMJD2A Tudor: qHTS Assay for Inhibitors of JMJD2A-Tudor Domain | AlphaScreen JMJD2A-Tudor / H3K4me3 peptide binding | 390,000 compounds, 4.4% hits | Potency, µM (titrated, usually from 114 µM), for the others: top-dose activity change, negative = inhibition, most hits filed as inhibitors | AID 504339, 2011 | Lysine-specific demethylase 4A (Homo sapiens), O75164; note: potency is the fitted concentration of half-maximal effect; % is set by controls: 0 for no effect and ±100 for the full control effect; nearly all actives have a fitted effect of over 50% in size
Six1-Eya2 inh: qHTS Assay for Inhibitors of the Six1/Eya2 Interaction; AlphaScreen GST-Six1/His-Eya2 binding, biochemical; hits give low values; activity change, % (concentration not given with the values); 360,000 compounds, 0.56% hits; in the data active = activity change below about -65%; inconclusive = mostly about -30% to -63%; note: % is set by controls: 0 for no effect and ±100 for the full control effect
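GST-Six1 + His-Eya2 (5X stock: 250/500 nM); Tris pH 8.0, 300 mM NaCl, 0.05% BSA, 0.02% Tween 20; GSH donor/Ni acceptor beads; 1 h 37 °C dark; AlphaScreen readout.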
BAZ2B inh: qHTS Assay for Inhibitors of BAZ2B | Bromodomain adjacent to zinc finger domain protein 2B (Homo sapiens), Q9UIF8 | AlphaScreen BAZ2B-H3K14Ac peptide displacement | Potency, µM (doses to about 114 µM), inactives show at the top dose activity change, negative = inhibition, most hits filed as inhibitors | 360,000 compounds, 4.4% hits; note: potency is the fitted concentration of half-maximal effect; % is set by controls: 0 for no effect and ±100 for the full control effect; nearly all actives have a fitted effect of over 60% in size
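AlphaScreen displacement: compounds (up to 110uM) incubated 30 min at room temperature with a preformed 50 nM BAZ2B/50 nM biotinylated H3K14Ac peptide complex in PBS pH 7.4 with Tween-20. Donor and acceptor beads at 10 ug/mL final added, 20 min light-protected before reading.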
HP1b chromo inh: HTS for Inhibitors of HP1-beta Chromodomain Interactions with Methylated Histone Tails. 390,000 compounds, 0.56% hits. AID 540317, 2011. Chromobox protein homolog 1 (Homo sapiens), P83916. Potency, µM (doses to about 114 µM), inactives show at the top dose activity change, negative = inhibition, most hits filed as inhibitors. AlphaScreen HP1-beta / biotin-H3K9me3 peptide binding; note: potency is the fitted concentration of half-maximal effect; nearly all actives have a fitted effect of over 70% in size
Target sequence (P83916 whole entry, looked up): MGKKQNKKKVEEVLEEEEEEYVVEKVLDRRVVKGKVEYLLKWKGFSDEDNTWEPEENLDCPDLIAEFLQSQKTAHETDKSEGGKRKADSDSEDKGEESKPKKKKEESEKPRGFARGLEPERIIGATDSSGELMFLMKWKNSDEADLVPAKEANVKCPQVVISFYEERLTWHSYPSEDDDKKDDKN
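AlphaScreen: HP1-beta (50 nM) preformed 30 min with biotin-H3(1-18)K9me3 peptide (50 nM) in PBS pH 7.4, 0.01% Tween-20. Compound added for 30 min at RT, then streptavidin donor/nickel chelate acceptor beads (10 ug/mL) for 30 min.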
G9a block: qHTS Assay for Inhibitors of Histone Lysine Methyltransferase G9a | G9a H3K9 monomethylation, AlphaScreen, 2 h | 350,000 compounds, 8.8% hits | AID 504332, 2011 | Histone-lysine N-methyltransferase EHMT2 (Homo sapiens), Q96KQ7 | Potency, µM (doses to about 102 µM), inactives show at the highest dose activity, negative = inhibition, most hits filed as inhibitors; note: potency is the fitted concentration of half-maximal effect; % is set by controls: 0 for no effect and ±100 for the full control effect; nearly all actives have a fitted effect of over 75% in size
Target sequence (Q96KQ7 913-1193 limits assumed): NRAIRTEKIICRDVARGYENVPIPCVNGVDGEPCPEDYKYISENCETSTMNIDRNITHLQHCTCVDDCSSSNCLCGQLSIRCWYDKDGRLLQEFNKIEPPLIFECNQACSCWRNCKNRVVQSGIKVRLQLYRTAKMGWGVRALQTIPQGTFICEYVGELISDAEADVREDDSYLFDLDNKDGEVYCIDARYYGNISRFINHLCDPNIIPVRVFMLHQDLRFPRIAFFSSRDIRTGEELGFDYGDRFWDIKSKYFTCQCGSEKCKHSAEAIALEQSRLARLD
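Using a bead-based AlphaScreen, monomethylated H3K9 product from 2 h room-temperature reactions (G9a 20 nM, peptide 500 nM, SAM 20 uM) was detected with 0.5 ug/mL rabbit anti-H3K9me1 antibody.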
CtBP-E1A blk: qHTS Assay for Inhibitors of the CtBP/E1A Interaction; CtBP / adenovirus E1A interaction (AlphaScreen); AlphaScreen GST-E1A/His-CtBP binding, 1536-well; hits give low values; activity change, % (concentration not given with the values); 340,000 compounds, 0.49% hits; in the data active = activity change below about -65%; inconclusive = mostly about -30% to -63%; note: % is set by controls: 0 for no effect and ±100 for the full control effect
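AlphaScreen with 125 nM GST-E1A and 125 nM His-CtBP (5X stocks) in Tris pH 8.0, 300 mM NaCl, BSA, Tween 20, TCEP. Compounds preincubated 2 h at 37 deg C, then glutathione donor/nickel acceptor beads added for 1 h at 37 deg C in dark.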
Active calls of the source: *; [ ] = dose if it differs, or a comment. Compounds with a hit are over-represented: about 10% of the library has one in this group of screens. Unless noted, calls come from the whole dose curve; as a rule, active = well fitted inhibition curve with a large enough effect; inconclusive = small, poorly fitted or top-dose-only effect; inactive = no such curve, though single readings can be large or run the other way.

Results for NC(=O)c1ccc(N=C2C(=O)Nc3ccc([N+](=O)[O-])cc32)cc1 ?
JMJD2A Tudor: -15.9%; Six1-Eya2 inh: -8.9; BAZ2B inh: -24.0%; HP1b chromo inh: 11.9%

What do the screens show for `O=C(CSc1nnc(-c2cccc(F)c2)c(-c2cccc(F)c2)n1)NC1CCCCC1`?
JMJD2A Tudor: 2.0%; BAZ2B inh: 0.0%; HP1b chromo inh: 34.2%; G9a block: 2.6%[59 µM]

Results for CC1=C/C(=C(/c2cc(C)c(O)c(Br)c2)c2ccccc2S(=O)(=O)O)C=C(Br)C1=O ?
JMJD2A Tudor: inconclusive; Six1-Eya2 inh: -72.8*; BAZ2B inh: 17.8µM*; HP1b chromo inh: 31.6µM*; G9a block: 3.1%[2.33 µM]; CtBP-E1A blk: -69.2*

What do the screens show for `Fc1cccc(/C=N/n2c(C3CCCCC3)n[nH]c2=S)c1`?
JMJD2A Tudor: -13.7%; Six1-Eya2 inh: -4.7; BAZ2B inh: 17.7%; HP1b chromo inh: 28.2%; G9a block: inconclusive; CtBP-E1A blk: 3.0

Results for OCCn1nc2c3ccccc3nc-2n(-c2ccccc2)c1=S ?
JMJD2A Tudor: -16.0%; Six1-Eya2 inh: 0.7; BAZ2B inh: -10.7%; HP1b chromo inh: -24.3%; G9a block: 25.1µM*; CtBP-E1A blk: -0.2

Results for Cc1ccc2nc(SCC(=O)Nc3ccc(F)c([N+](=O)[O-])c3)[nH]c2c1 ?
JMJD2A Tudor: -31.4%; Six1-Eya2 inh: -4.6; BAZ2B inh: inconclusive; HP1b chromo inh: -3.3%; G9a block: inconclusive; CtBP-E1A blk: -10.0

Results for COc1cc(CNCc2ccccn2)ccc1OCc1c(Cl)cccc1Cl ?
JMJD2A Tudor: inconclusive; Six1-Eya2 inh: inconclusive; BAZ2B inh: 89.1µM*; HP1b chromo inh: 19.6%; G9a block: -37.0%; CtBP-E1A blk: inconclusive

How did COC(=O)COc1ccc(S(=O)(=O)NCc2ccc3c(c2)OCO3)cc1C do in these assays?
JMJD2A Tudor: -7.6%; Six1-Eya2 inh: -1.7; BAZ2B inh: -15.5%; HP1b chromo inh: inconclusive; G9a block: 6.9%; CtBP-E1A blk: 4.8

Results for CCn1c2ccccc2c2cc(NC(=O)CN3CCCC3)ccc21 ?
JMJD2A Tudor: inconclusive; Six1-Eya2 inh: 1.9; BAZ2B inh: -42.9%; HP1b chromo inh: -13.8%; G9a block: inconclusive; CtBP-E1A blk: -11.1

Results for CCNC(=O)C1(C)CCN(C(=O)CCc2ccccc2)C1 (stereo not given) ?
Six1-Eya2 inh: 4.7; CtBP-E1A blk: 6.7

Results for NC(=O)c1c(NC(=O)CSc2nnc(Cc3ccccc3)n2Cc2ccco2)sc2c1CCC2 ?
JMJD2A Tudor: inconclusive; Six1-Eya2 inh: -2.8; BAZ2B inh: -35.1%; HP1b chromo inh: -18.7%; G9a block: 39.8µM*; CtBP-E1A blk: 1.2

How did COc1ccccc1NC(=O)c1c(NC(=O)CCC(=O)O)sc2c1CCCCC2 do in these assays?
JMJD2A Tudor: -17.9%; Six1-Eya2 inh: -1.4; BAZ2B inh: -16.0%; HP1b chromo inh: 21.2%; G9a block: -48.0%; CtBP-E1A blk: -9.7

Results for Clc1ccccc1CSc1nnc(-c2ccccn2)n1Cc1ccco1 ?
JMJD2A Tudor: 56.2µM*; Six1-Eya2 inh: -15.7; BAZ2B inh: 56.2µM*; HP1b chromo inh: -0.5%; G9a block: inconclusive; CtBP-E1A blk: -17.2

Results for CC(C)OCCCNC(=O)CCCn1c(SCC(=O)c2ccc(Br)cc2)nc2c(sc3ccccc32)c1=O ?
JMJD2A Tudor: -10.1%; BAZ2B inh: -12.2%; HP1b chromo inh: 16.0%; G9a block: 8.5%[59 µM]

How did O=c1c2ccccc2oc2ccc(NCCCn3ccnc3)cc12 do in these assays?
JMJD2A Tudor: inconclusive; Six1-Eya2 inh: -17.6; BAZ2B inh: 50.1µM*; HP1b chromo inh: 39.0%; CtBP-E1A blk: -22.1

Results for CS(=O)(=O)Nc1nc2n(n1)C(c1ccccc1)C=C(c1ccc(Br)cc1)N2 (stereo not given) ?
JMJD2A Tudor: -16.2%; Six1-Eya2 inh: -5.0; BAZ2B inh: -0.7%; HP1b chromo inh: 86.4%; G9a block: inconclusive; CtBP-E1A blk: 3.6

What do the screens show for `CCOc1ccc(CNC(=O)c2ccc3nc(Cc4ccc(OC)cc4)oc3c2)cc1OC`?
JMJD2A Tudor: inconclusive; BAZ2B inh: -17.7%; HP1b chromo inh: 8.4%[57 µM]; G9a block: inconclusive

Results for Cc1c(C)c2cccnc2c2ncccc12 ?
JMJD2A Tudor: 10µM*; Six1-Eya2 inh: -92.5*; BAZ2B inh: 5.62µM*; HP1b chromo inh: 33.0%; CtBP-E1A blk: -95.4*

How did CN(CC(=O)Nc1cccc(F)c1)CC(=O)Nc1ccccc1Oc1ccccc1 do in these assays?
JMJD2A Tudor: 10µM*; Six1-Eya2 inh: 0.5; BAZ2B inh: 25.1µM*; HP1b chromo inh: inconclusive; G9a block: 8.91µM*

What do the screens show for `Cc1ccc2nc(SCc3nc(-c4ccccc4C)no3)[nH]c2c1`?
JMJD2A Tudor: 3.0%; BAZ2B inh: -1.0%; HP1b chromo inh: 46.3%; G9a block: -3.0%[59 µM]

What do the screens show for `CC12CCCCC1N(O)C(=O)C(=O)N2O` (stereo not given)?
JMJD2A Tudor: 79.4µM*; Six1-Eya2 inh: -2.7; BAZ2B inh: inconclusive; HP1b chromo inh: 4.5%; G9a block: inconclusive; CtBP-E1A blk: 6.7

What do the screens show for `CC1CCN(CCCCOc2ccc([N+](=O)[O-])cc2)CC1`?
JMJD2A Tudor: 79.4µM*; Six1-Eya2 inh: -4.3; BAZ2B inh: -33.2%; HP1b chromo inh: 5.3%; G9a block: 11.2µM*; CtBP-E1A blk: 6.2

Results for COc1cccc(-c2n[nH]c3c2C(c2ccccn2)N(C)C3=O)c1 (stereo not given) ?
JMJD2A Tudor: -20.4%; BAZ2B inh: -2.3%; HP1b chromo inh: 0.9%; G9a block: 12.1%[59 µM]

How did CCn1nnnc1NC(=O)c1cc(OC)c(OC)c(OC)c1 do in these assays?
JMJD2A Tudor: 79.4µM*; Six1-Eya2 inh: -5.2; BAZ2B inh: -17.8%; HP1b chromo inh: 7.9%; G9a block: 1.5%; CtBP-E1A blk: 2.8
